An excerpt weighted towards active compounds, which were near 12% of everything screened.
AmpC inh detg = qHTS Inhibitors of AmpC Beta-Lactamase (assay with detergent); P00811; AmpC hydrolysis of nitrocefin, absorbance 480 nm, 0.01% Triton; Potency, µM (doses to about 114 µM), for inactives: at the top dose activity change, negative = inhibition, most hits filed as inhibitors; hit rate 0.041% among 370,000;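 further: 0% = no-compound wells and -100% = no-enzyme wells; nearly all actives have a fitted effect of over 25% in size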
Target sequence (P00811 whole entry, looked up): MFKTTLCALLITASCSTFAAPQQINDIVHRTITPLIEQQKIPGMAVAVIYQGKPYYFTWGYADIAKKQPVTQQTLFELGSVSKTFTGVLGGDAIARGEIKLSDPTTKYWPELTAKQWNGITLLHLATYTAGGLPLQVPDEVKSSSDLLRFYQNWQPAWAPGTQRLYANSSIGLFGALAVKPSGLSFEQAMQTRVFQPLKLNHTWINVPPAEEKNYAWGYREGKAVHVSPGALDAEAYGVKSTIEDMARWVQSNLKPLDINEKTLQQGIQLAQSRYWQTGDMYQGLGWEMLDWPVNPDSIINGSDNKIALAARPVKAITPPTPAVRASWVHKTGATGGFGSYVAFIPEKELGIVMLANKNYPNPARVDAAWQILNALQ
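AmpC (5.3 nM in the dispensed reagent) in 20 mM phosphate pH 7.0 with 0.01% (detergent screen) or 0.0001% Triton X-100 was preincubated with compounds for 15 min at room temperature. Nitrocefin was then added from an 800 uM solution, and hydrolysis was followed at 480 nm.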
AmpC no deterg = qHTS Inhibitors of AmpC Beta-Lactamase (assay without detergent). P00811. AmpC nitrocefin hydrolysis, absorbance 480 nm, 0.0001% Triton. Potency, µM (titrated, usually from 57.1 µM), without a hit: top-dose activity change, negative = inhibition, actives largely listed as inhibitors. hit rate 0.52% among 330,000;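 further: plate controls were no compound for no effect and no enzyme for full effect; nearly all actives have a fitted effect of over 20% in size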
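20 mM phosphate pH 7.0 + 0.01% (detergent screen) or 0.0001% Triton X-100; 5.3 nM AmpC reagent; cpd preinc 15 min RT; nitrocefin (800 uM stock) to start; A480 q20 s × 4 min; Activity was normalised to no-enzyme and no-compound control wells.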
Sm TGR block = qHTS Assay for the Inhibitors of Schistosoma Mansoni Peroxiredoxins; hit rate 3% among 360,000; Schistosoma mansoni thioredoxin glutathione reductase (TGR), Q962Y6; purified TGR, DTNB reduction, TNB absorbance 405 nm; AID 485364, 2010; Potency, µM (titrated, usually from 114 µM), for the others: at the top dose activity change, negative = inhibition, hits mostly inhibitors; further: on the % scale 0 is the no-effect control and ±100 the full control effect; nearly all actives have a fitted effect of over 60% in size
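First, TGR (20 nM dispensed) and NADPH were mixed with compound. Second, a 15 min room-temperature incubation followed. Third, further NADPH and then DTNB were added to start the reaction. Finally, TNB absorbance was monitored kinetically.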
Pf growth 48h = Primary qHTS for delayed death inhibitors of the malarial parasite plastid, 48 hour incubation. AID 504832, 2011. P. falciparum luciferase growth in erythrocytes, 48 h. hit rate 5.9% among 310,000. Potency, µM (top dose mostly 28.7 µM), without a hit: at the top dose activity change, negative = inhibition, hits mostly inhibitors; further: on the % scale 0 is the no-effect control and ±100 the full control effect
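Parasite viability was followed by luminescence of a genomically integrated firefly luciferase. Cultures held 0.1% parasitemia at 2% hematocrit (final), incubated under 5% CO2 at 37 C.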
SARS PLpro yeast = qHTS of Yeast-based Assay for SARS-CoV PLP. S. cerevisiae expressing SARS-CoV PLpro, growth rescue. Potency, µM (series often up to 32.9 µM), for inactives: at the highest dose activity, positive = growth rescue, actives largely listed as activators. hit rate 0.19% among 330,000. AID 485353, 2010; calls by dose curve; further: 0% is about no effect; nearly all actives have a fitted effect of over 55% in size
Pf growth 96h = Primary qHTS for delayed death inhibitors of the malarial parasite plastid, 96 hour incubation; P. falciparum luciferase reporter growth, 96 h; Potency, µM (doses to about 28.7 µM), for the others: top-dose activity change, negative = inhibition, hits mostly inhibitors; hit rate 6.9% among 320,000; AID 504834, 2011; further: on the % scale 0 is the no-effect control and ±100 the full control effect
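Readout is luminescence from an integrated firefly luciferase in P. falciparum. Red cells, 2% hematocrit and 0.05% parasitemia final, were cultured with compound through two parasite generations (96 hours) at 37 C, 5% CO2.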
Active calls of the source: *; ? = inconclusive; · = no result given; [ ] = remark or other dose. Unless noted, the call rests on the fitted dose curve; in most records, active means well fitted curve in the direction sought with a large enough effect; inconclusive means small, poorly fitted or top-dose-only effect, or another doubt; inactive means no such curve, though single readings can be large; an effect the other way counts as inactive or inconclusive. Potency means the concentration at half of the fitted maximal effect.

SMILES	AmpC inh detg	AmpC no deterg	Sm TGR block	Pf growth 48h	SARS PLpro yeast	Pf growth 96h
COc1ccc(N2CCN(C(=O)COC(=O)c3cc(S(=O)(=O)N(C)C)ccc3N3CCCC3)CC2)cc1	-3%	177%	6%	10µM*	-5%	?
COc1ccc(S(=O)(=O)N2CCCCCC2)cc1NC(=O)Cc1ccccc1F	-8%	-33%	3%	?	0%	?
Cc1cccc(N2CCn3c2nc2c3c(=O)n(CCCc3ccccc3)c(=O)n2C)c1	8%	·	-16%	·	·	·
CCOC(=O)c1cc(-c2csc(N/N=C/c3ccccc3Cl)n2)on1	-5%	-29%	2%	?	1%	2.6µM*
COc1ccc(CNc2nc(-c3ccc(OC)c(OC)c3)cc(C(F)(F)F)n2)cc1	13%	·	5%	·	·	·
Cc1cccc(-c2nc(SCc3cc(=O)c4c(C)cc(C)cc4[nH]3)n[nH]2)c1	-2%	·	-3%	·	·	·
CCn1c(=O)c(CCC(=O)NCC2CCCO2)c(C)c2c(C)nn(-c3ccc(C)cc3)c21 (stereo not drawn)	2%	26%	3%	5.2µM*	2%	-16%
S=c1[nH]nc(-c2ccccc2)n1/N=C/C=C/c1ccco1	-13%	-56%	?	15%	?	48%
Cc1noc(C)c1CCC(=O)NC1CCCN(Cc2ccc(CC(C)C)cc2)C1 (stereo not drawn)	-3%	104%	69%	-19%	2%	-13%
O=C(Nc1ccccc1N1CCOCC1)c1ccc([N+](=O)[O-])o1	3%	-10%	-2%	-1%	0%	37%
Cc1cccc(N2CCN(C(=O)C3CCN(S(=O)(=O)c4cn(C)cn4)CC3)CC2)c1C	-1%	·	-12%	·	·	·
CCCCNc1cc(N2CCN(C3CCCCC3)CC2)c2noc3c2c1C(=O)c1ccccc1-3	8%	·	4%	·	·	·
CC(=O)OC1CC(C)N(C(=O)c2ccccc2)c2ccc(C)cc21 (stereo not drawn)	2%	-3%	5%	59%	-3%	·
COc1cc(OC)c(C(=O)Nc2cc(Cl)ccc2-n2cncn2)cc1OC	-13%	4%	-22%	5.9µM*	-1%	5.9µM*
Cc1ccc(-n2nc3c(=O)n(CCCC(=O)N4CCCCC4)nc(C)c3c2C)cc1	3%	34%	-22%	9.3µM*	-3%	?
CC(C)CC(=O)Nc1ccc(C(=O)COc2ccc(-c3nnco3)cc2)cc1	-16%	-2%	-7%	?	0%	2.1µM*
Cc1ccccc1Cn1c2ccccc2c2cn[nH]c(=O)c21	-6%	-36%	1%	?	6%	10µM*
CCc1nnc(NC(=O)c2ccc(NC(=O)C(C)C)cc2)s1	6%	0%	15%	40%	-1%	26%
CCOC(=O)C1=C(CN2CCC(C(=O)OCC)CC2)NC(=O)NC1c1ccc(Cl)cc1 (stereo not drawn)	1%	·	-15%	·	·	·
CCOc1ccc(N(C(C)C(=O)NCc2ccco2)S(C)(=O)=O)cc1 (stereo not drawn)	8%	-10%	45µM*	·	1%	6%
CCCc1cc(=O)[nH]c(SCCc2ccccc2)n1	-1%	-29%	7%	17%	-5%	9.3µM*
Cc1ccccc1/C=C/c1nc2ccccc2c(=O)n1Cc1ccccc1	-7%	-31%	3%	?	7%	10µM*
Cc1ccccc1N(CC(=O)NCCSCc1ccccc1)S(C)(=O)=O	2%	2%	1%	-14%	-1%	12µM*
O=C(NCC1COc2ccccc2O1)c1ccc(Br)s1 (stereo not drawn)	0%	-37%	-2%	39%	-4%	39%
CCc1ccc(NC(=O)c2cc(CN3CCOCC3)on2)cc1	17%	·	1%	·	·	·
SMILES	AmpC inh detg	AmpC no deterg	Sm TGR block	Pf growth 48h	SARS PLpro yeast	Pf growth 96h
CCCNC(=O)Cn1c(=O)c2cccn2c2cccnc21	1%	·	-8%	·	·	·
C=CCC1C=C(C)CC(CC=C)N1 (stereo not drawn)	0%	-6%	-1%	-4%	4%	?
Cc1cc(C)cc(N2C(=O)C3CC=CCC3C2=O)c1 (stereo not drawn)	0%	4%	-11%	-9%	1%	16%
O=C(CC(c1cccs1)N1Cc2ccccc2C1=O)Nc1ccccc1 (stereo not drawn)	0%	·	-2%	·	·	·
Cc1cc(C(=O)N2CCc3ccccc3C2)on1	-9%	-11%	1%	47%	-2%	?
Cc1c(NC(=O)C(C)OC(=O)/C=C/c2ccco2)c(=O)n(-c2ccccc2)n1C (stereo not drawn)	2%	-5%	45µM*	-4%	-2%	-12%
O=C(Cn1cc2c(n1)CCCC2)NCc1ccccn1	-16%	3.5µM*	-7%	4%	11%	34%
CCC(c1nnnn1C1CCCCC1)N(Cc1ccco1)Cc1cc2ccc(OC)cc2[nH]c1=O (stereo not drawn)	1%	-10%	6%	7.4µM*	-1%	-7%
CCOc1cccc(C(=O)NC(=S)Nc2cccc(NC(=O)c3ccccc3Cl)c2)c1	-13%	-19%	-23%	-4%	11%	?
O=C(CC1SC(N2CCCC2)=NC1=O)Nc1ccc(C(=O)Nc2ncccc2O)cc1 (stereo not drawn)	-13%	-14%	-1%	2.6µM*	4%	?
CCOc1ccc(N(CC(=O)NCc2cccnc2)S(=O)(=O)c2ccc(F)cc2)cc1	1%	31%	0%	-15%	2%	31%
CC(C)c1ccc(NC(=O)C2CCCN2S(=O)(=O)c2ccc3nc(-c4ccccc4)[nH]c3c2)cc1 (stereo not drawn)	-4%	·	-15%	·	·	·
CCOC(=O)NC1(Nc2cccc(Cl)c2)Oc2ccccc2O1	-5%	-27%	50µM*	27%	2%	?
Cc1cc(N2CCN(c3ccccc3F)CC2)nc2cc(O)ccc12	0%	-43%	-9%	10µM*	2%	0%
